Screening data: PubChem BioAssay, National Center for Advancing Translational Sciences (NCATS)
ATXN2 expr inh = Primary qHTS for Inhibitors of ATXN expression; HEK-293 ATXN2-luciferase reporter, luminescence, 24 h; Potency, µM (doses to about 57 µM), usual class: inhibitors; 360,000 compounds, 0.72% hits; also: nearly all actives have a fitted effect of over 55% in size
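qHTS (up to 57 uM final) was run with 24 h compound exposure of reporter cells at 37 °C. Each well was multiplexed: SteadyGlo luminescence measured ATXN2-luciferase expression after a fluorogenic Gly-Phe-AFC viability readout (25 uM final).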
DT40 TDP1 no CPT = qHTS for Inhibitors of human tyrosyl-DNA phosphodiesterase 1 (TDP1): qHTS in cells in absence of CPT | DT40 Tdp1-/- hTDP1 cells, no CPT, ATP luminescence, 48 h | Potency, µM (top dose mostly 46.2 µM), actives largely listed as inhibitors | 420,000 compounds, 15% hits | AID 686978, 2013; also: nearly all actives have a fitted effect of over 55% in size
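Cells were dispensed at 400 per well, compounds added by pin tool, plates incubated ≥48 hr at 37 °C, then CellTiter-Glo added for 30 min at room temperature before luminescence reading. Line: DT40 Tdp1-/- complemented with hTDP1; camptothecin omitted.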
DT40 TDP1 CPT = qHTS for Inhibitors of human tyrosyl-DNA phosphodiesterase 1 (TDP1): qHTS in cells in presence of CPT; Potency, µM (top dose mostly 46.2 µM), most hits filed as inhibitors; AID 686979, 2013; chicken DT40 Tdp1-/-;hTDP1 cells + 20 nM CPT, ATP luminescence, 48 h; 420,000 compounds, 12% hits; also: nearly all actives have a fitted effect of over 55% in size
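Chicken DT40 Tdp1-/- cells stably complemented with human TDP1 were seeded at 400 cells/well in medium containing 20 nM camptothecin, exposed to pin-transferred compounds, and grown at 37 °C for at least 48 hr. Viability was read as ATP luminescence.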
S2 tox = Viability Counterscreen for Primary qHTS for Inhibitors of ATXN expression; Potency, µM (top dose mostly 56.7 µM), most hits filed as cytotoxic; AID 651635, 2014; S2 cells (HEK-293 line with an ATXN2-luciferase reporter) viability, CellTiter-Fluor protease fluorescence, 24 h; 400,000 compounds, 0.49% hits; also: nearly all actives have a fitted effect of over 40% in size
HepG2 viability = qHTS for Inhibitors of TGF-b: Cytotox Counterscreen; HepG2 CAGA-GFP viability, ATP luminescence, 18 h; Potency, µM (top dose mostly 46.1 µM), hits mostly cytotoxic; 410,000 compounds, 0.76% hits
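CellTiter-Glo luminescence gave cytotoxicity after 18 hours at 37 degrees C. The cells were HepG2 CAGA-GFP in 1% FBS DMEM, stimulated with 500 pg/mL TGF-beta after compound addition. %Activity was normalised to no-cell wells (complete cell-killing) and DMSO (no toxicity), and curves were fitted and classified.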
TGFb inhibitor = qHTS for Inhibitors of TGF-b. HepG2 CAGA-GFP TGF-b/SMAD3 reporter, GFP fluorescence, 18 h; TGF-beta stimulated, 500 pg/mL final. Potency, µM (highest dose often 46.1 µM), most hits filed as inhibitors. 410,000 compounds, 1.2% hits. AID 588855, 2011; also: nearly all actives have a fitted effect of over 65% in size
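HEPG2 CAGA-GFP reporter cells (1000/well, DMEM with 1% FBS) received compounds, then recombinant TGF-beta at 500 pg/mL final for 18 hours at 37 degrees C. Per-cell GFP summed per well was normalised to unstimulated and stimulated DMSO controls before curve fitting.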
Hits are given with their value; i = inactive; ? = inconclusive; nt = no result given; [ ] = remark or other dose. Rows were chosen to be rich in hits. Some 17% of all compounds tested hit in one or more screens of this group. Calls follow the shape of the dose curve; as a rule, active = well fitted curve in the direction sought with a large enough effect; inconclusive = small, poorly fitted or top-dose-only effect, or another doubt; inactive = no such curve, though single readings can be large; an effect the other way counts as inactive or inconclusive.

SMILES	ATXN2 expr inh	DT40 TDP1 no CPT	DT40 TDP1 CPT	S2 tox	HepG2 viability	TGFb inhibitor
O=C1c2ccccc2[C@@H]2CC(O)C(O)CCN12 (stereo not given in full)	i	i	i	i	i	i
O=C(Cc1ccc(Cl)cc1)NNC(=S)NC(=O)c1cccnc1	i	i	?	i	i	i
COCCNC(=S)Nc1cccc2cnccc12	?	i	i	i	i	i
Brc1ccc(OCCCOc2cccc3cccnc23)cc1	i	i	i	i	i	i
CCOc1cc(-c2nc3c(c(CC)nn3-c3ccccc3)c3cc(OC)c(OC)cc23)ccc1O	i	?	3.26µM	i	i	i
Cc1ccc(N2C3=C(C(=O)CC(C)(C)C3)C(c3cn(C)nc3C)C3=C2CC(C)(C)CC3=O)cc1	i	13µM	15µM	i	i	?
CC(=O)N1CCN(c2ccc(O)cc2)CC1	i	nt	nt	i	nt	nt
O=C(COC(=O)/C=C/c1ccc(C(F)(F)F)cc1)Nc1ccc2[nH]c(=O)[nH]c2c1	i	i	i	i	3.5µM	i
O=C(Cc1ccc(F)cc1)Nc1nc(-c2ccc(F)c(F)c2)cs1	i	?	8.2µM	i	i	?
COc1cccc(OCC(O)CO)c1 (stereo not given)	i	i	i	i	i	i
Cc1cc(Cl)cc(C)c1OCCOCCNCc1ccccc1	nt	?	23.1µM	?	14.1µM	?
Cc1[nH]c2ccccc2c1/C=C/c1ccc2ccccc2n1	nt	i	?	nt	10µM	i
Cc1ccc2nc(Cl)c3nnnn3c2c1	?	2.59µM	1.84µM	?	6.31µM	?
COc1ccc(CN2CCN(S(=O)(=O)c3ccccc3)CC2)c(OC)c1	i	15µM	?	i	i	i
CCN1CCN(c2cc(C)c3cc(NC(=O)c4cc(OC)cc(OC)c4)ccc3n2)CC1	?	16µM	?	i	i	?
COc1ccc(NC(C)=O)cc1NC(=O)CN1CCN(CC(=O)Nc2ccccc2Cl)CC1	i	20.6µM	?	i	i	i
COc1ccccc1Nc1nc(-c2ccccc2Cl)c2cc(Br)ccc2n1	i	2.3µM	3.7µM	i	i	i
COc1ccc(C(=O)CCN2CCCC(C)C2)cc1 (stereo not given)	i	?	23µM	i	i	i
Cc1cccc(C(c2sc3nc(-c4ccco4)nn3c2O)N2CCN(Cc3ccccc3)CC2)c1 (stereo not given)	nt	i	i	nt	i	?
Cc1ccc(NC(=O)N2CCCC2C(=O)Nc2ccc3c(c2)OCO3)cc1 (stereo not given)	i	i	i	?	i	i
CCN(CC)S(=O)(=O)c1ccc(N2CCOCC2)c(NC(=O)C23CC4CC(CC(Cl)(C4)C2)C3)c1	i	23.1µM	?	i	i	i
COc1ccc(OC)c(NC(=O)Nc2ccc(O)c3ccccc23)c1	i	4.6µM	2.6µM	i	i	?
N=c1c(C(=O)NCC2CCCO2)cc2c(=O)n3ccccc3nc2n1Cc1ccc(Cl)cc1 (stereo not given)	nt	16µM	10µM	nt	i	i
O=c1cc(CN2CCCCC2)c2c(ccc3ccccc32)o1	i	?	?	i	i	?
COc1cc(C(=O)c2c(C)c(CCC#N)n3ccccc23)cc(OC)c1OC	i	i	i	i	i	i
SMILES	ATXN2 expr inh	DT40 TDP1 no CPT	DT40 TDP1 CPT	S2 tox	HepG2 viability	TGFb inhibitor
CCCCCCCCOC(=O)/C=C/c1c(C)[nH]c(=O)[nH]c1=O	i	7.31µM	?	i	i	i
COC(=O)C1CCN(Cc2ccc3c(c2)CN(C(=O)c2cc4cc(F)ccc4[nH]2)CCO3)CC1	nt	15µM	i[9.04 µM]	i	nt	nt
COc1cc(CNCc2cccs2)ccc1OCc1ccccc1	i	i	i	?	i	i
CC(=O)c1ccc(NC(=O)C(C)n2nc(-c3ccccc3)c3cc(Cl)ccc32)cc1 (stereo not given)	?	16.4µM	?	?	i	?
CCOc1ccccc1CNC(=O)C(CC)n1nc(C)c2c(C)n(-c3ccccc3)nc2c1=O (stereo not given)	i	?	18µM	i	i	?
CCOC(=O)c1ccc(N2C(=O)c3n[nH]c(C)c3C2c2ccc(C(C)(C)C)cc2)cc1 (stereo not given)	i	?	i	i	i	i
Cc1nc(Nc2cccc(O)c2)c2c3c(sc2n1)CCC3	?	21µM	18µM	i	i	i
N#Cc1ccccc1Cn1c(=O)n(Cc2ccc(C(=O)NCc3ccco3)cc2)c(=O)c2sccc21	i	i	i	i	i	i
Clc1ccc(-c2nc3ccc(Cl)cn3c2Cc2ccsc2)cc1	i	?	i	i	i	?
O=C(CCc1ccccc1)NC(=S)Nc1ccc(S(=O)(=O)N2CCOCC2)cc1	i	16.4µM	?	i	i	i
COc1cccc2oc3ccc(C#Cc4ccccn4)cc3c(=O)c12	i	?	12µM	i	i	i
Cc1cc(=O)oc2cc(OCC(=O)N3CCN(C(=O)C4COc5ccccc5O4)CC3)ccc12 (stereo not given)	i	?	?	i	i	i
COc1ccc(-c2noc(C3CCCN(C(=O)c4ccc(C)cc4)C3)n2)cc1 (stereo not given)	i	23.1µM	23.1µM	i	i	?
Cn1cnc(S(=O)(=O)N2CCC(C(=O)N3CCN(c4ccc(Cl)cc4)CC3)CC2)c1	nt	i	?	nt	i	i
NC(COCc1ccccc1)c1csc(Nc2nncc3ccccc23)n1 (stereo not given)	i	21µM	?	i	i	?
O=c1cc(CN2CCN(Cc3ccccc3)CC2)c2cc3c(cc2o1)CCC3	i	18.4µM	?	i	i	i
CCCOc1ccc(C2NC(=O)CCC2[N+](=O)[O-])cc1 (stereo not given)	nt	?	i	i	i	i
COc1ccc(NS(=O)(=O)c2cccs2)cc1S(=O)(=O)N1CCCCC1	i	?	?	i	i	i
CCCOc1ccc(C(=O)Nc2ccc(CN3CCOCC3)cc2)cc1	i	?	?	i	i	i
Cc1ccccc1OCC(=O)Nc1ccc2[nH]c(=O)sc2c1	i	16µM	?	i	i	i
O=S(=O)(Nc1ccc(-n2cnnn2)cc1)c1ccc(F)c(F)c1F	i	i	i	i	i	i
O=[N+]([O-])c1cc2c(c(CSc3nnnn3-c3ccc(O)cc3)c1)OCOC2	i	23µM	21µM	?	i	i
Cc1ccc(NC(=O)CCc2nnc3ccc(N4CCOCC4)nn23)cc1C	i	i	i	i	i	i
O=C(Nc1nnc(S(=O)(=O)N2CCCC2)s1)c1ccc(F)cc1	i	i	i	i	i	i
COc1cc(NC(=O)c2cccs2)c(OC)cc1NC(=O)CCC(=O)Nc1ccc2ncccc2c1	?	?	?	?	i	?
